In the antibiotic and cytotoxicity screens of Wong et al. (2023):
Among all 39,000 compounds or so, about 1,500 (3.8%) were called active. The entries come from a sample that favours actives as a whole.

system: HSkMC (human skeletal muscle cells); test: cytotoxicity call (relative viability < 0.9); settings: 10 µM

SMILES | cytotoxicity call
COCC(=O)N1C[C@@H](C)[C@H](OC)CN(C)C(=O)c2cc(NC(=O)c3ccc(OC)cc3)ccc2OC[C@H]1C | inactive
C[C@@H]1CN([C@H](C)CO)C(=O)c2cccc(NS(=O)(=O)c3ccc(Cl)cc3)c2O[C@@H]1CN(C)Cc1ccc(Oc2ccccc2)cc1 | inactive
CSCC[C@H](NC(=O)[C@H](Cc1ccc(OS(=O)(=O)O)cc1)NC(=O)[C@@H](N)CC(=O)O)C(=O)NCC(=O)N[C@@H](Cc1c[nH]c2ccccc12)C(=O)N[C@@H](CCSC)C(=O)N[C@@H](CC(=O)O)C(=O)N[C@@H](Cc1ccccc1)C(N)=O | active
C[C@@H]1CN([C@H](C)CO)C(=O)c2cccc(NC(=O)c3nc4ccccc4s3)c2O[C@@H]1CN(C)Cc1ccc(C(F)(F)F)cc1 | inactive
Cc1cc(CO)c(O)c(CO)c1 | inactive
O=C(NCCN1CCOCC1)c1ccccn1 | inactive
Cc1noc(C)c1NC(=O)Nc1cccc2c1O[C@@H](CN(C)C(=O)NC(C)C)[C@H](C)CN([C@H](C)CO)C2=O | inactive
C[C@H]1CN([C@@H](C)CO)C(=O)c2cccc(NC(=O)Nc3cccc4ccccc34)c2O[C@@H]1CN(C)C(=O)Nc1ccccc1 | active
C[C@@H]1CN([C@H](C)CO)C(=O)CCCn2cc(nn2)CO[C@@H]1CN(C)S(=O)(=O)c1cccc(C#N)c1 | inactive
C[C@H](CO)N1C[C@H](C)[C@H](CN(C)Cc2ccc(Cl)c(Cl)c2)Oc2ccc(NC(=O)NC3CCCCC3)cc2CC1=O | inactive
O=C(C[C@@H]1CC[C@@H]2[C@H](COC[C@H](O)CN2S(=O)(=O)c2ccccc2)O1)N[C@@H]1CCN(Cc2ccccc2)C1 | inactive
CC(C)NC(=O)N(C)C[C@@H]1Oc2ccc(NS(=O)(=O)c3cn(C)cn3)cc2CC(=O)N([C@@H](C)CO)C[C@@H]1C | inactive
C[C@@H]1CN([C@H](C)CO)C(=O)c2cc(NC(=O)Nc3ccc(C(F)(F)F)cc3)ccc2O[C@@H]1CN(C)C(=O)Nc1ccc(F)cc1 | active
C[C@H]1CN([C@@H](C)CO)C(=O)c2cc(NC(=O)Nc3ccccc3)ccc2O[C@H]1CN(C)Cc1ccc(Oc2ccccc2)cc1 | inactive
Cc1noc(C)c1S(=O)(=O)Nc1ccc2c(c1)C(=O)N([C@@H](C)CO)C[C@H](C)[C@@H](CN(C)C(=O)Nc1ccc(C(F)(F)F)cc1)OCCCC[C@@H](C)O2 | inactive
COc1ccccc1C#Cc1ccc2c(c1)O[C@@H](CN(C)Cc1cncnc1)[C@H](C)CN([C@H](C)CO)S2(=O)=O | active
C[C@@H]1CN([C@H](C)CO)C(=O)c2cc(NC(=O)Cn3cnnn3)ccc2O[C@H]1CN(C)C(=O)Nc1ccc2c(c1)OCO2 | inactive
COc1ccc(C(=O)O)cc1 | inactive
C[C@H]1CN([C@@H](C)CO)C(=O)c2cc(NS(=O)(=O)c3ccc(Cl)cc3)ccc2O[C@H]1CN(C)Cc1ccc(C(F)(F)F)cc1 | inactive
Cn1nnc2c(N3CCC(O)CC3)ncnc21 | inactive
C=CCNC(=O)[C@H]1[C@@H]2C(=O)O[C@@H](c3ccccc3)[C@@H](c3ccccc3)N2[C@@H](c2ccccc2OCCO)[C@]12C(=O)N(C(=O)OCCOC)c1ccc(C#CC3(O)CCCCCC3)cc12 | inactive
Cc1ccc(S(=O)(=O)Nc2ccc3c(c2)C(=O)N([C@@H](C)CO)C[C@H](C)[C@@H](CN(C)Cc2ccncc2)OCCCC[C@H](C)O3)cc1 | inactive
Cc1ccc(O)c(C(C)(C)C)c1 | inactive
C[C@@H]1CN([C@@H](C)CO)C(=O)c2cc(NC(=O)Nc3ccc(C(F)(F)F)cc3)ccc2O[C@@H]1CN(C)C(=O)Nc1ccc(F)cc1 | active

SMILES | cytotoxicity call
O=C1N(Cc2ccccc2)Cc2ccccc2C[C@@]12N=C(c1ccc(OCCCO)cc1)O[C@H]2c1ccccc1 | active
C#CC1(OC(C)=O)CCC2C3CCC4=CC(OC(C)=O)CCC4C3CCC21C (stereo unspecified) | inactive
CCCCc1oc2ccccc2c1C(=O)c1cc(I)c(OCCN(CC)CC)c(I)c1.Cl | inactive
C[C@@H]1CCCCO[C@@H](CN(C)C(=O)Nc2ccccc2)[C@@H](C)CN([C@@H](C)CO)C(=O)c2cc(NC(=O)Nc3cccc4ccccc34)ccc2O1 | inactive
C[C@@H]1CN([C@@H](C)CO)C(=O)c2cc(NS(=O)(=O)c3ccccc3)ccc2O[C@@H]1CN(C)Cc1ccc(Oc2ccccc2)cc1 | inactive
CCCCCCCCCCCCCCCC[N+](C)(C)CCN(Cc1ccc(OC)cc1)c1ncccn1 | active
C[C@H]1CN([C@@H](C)CO)C(=O)c2cc(NC(=O)Nc3ccc(C(F)(F)F)cc3)ccc2O[C@@H]1CN(C)S(=O)(=O)c1ccc(Cl)cc1 | inactive
COc1ccc(S(=O)(=O)Nc2ccc3c(c2)C(=O)N([C@@H](C)CO)C[C@@H](C)[C@H](CN(C)Cc2ccc(Cl)c(Cl)c2)O3)cc1 | inactive
COc1ccc(NC(=O)N(C)C[C@H]2Oc3ccc(NC(=O)Nc4ccc(C(F)(F)F)cc4)cc3CC(=O)N([C@H](C)CO)C[C@H]2C)cc1 | inactive
CC1(C)C=Cc2c(c3c(c4c(=O)c(-c5ccc(O)c(O)c5)coc24)OC(C)(C)CC3)O1 | inactive
COc1cccc(-c2cnc3c(c2)C(=O)N([C@H](C)CO)C[C@H](C)[C@H](CN(C)S(=O)(=O)c2cccs2)O3)c1 | inactive
C[C@@H]1CN([C@H](C)CO)C(=O)Cc2cc(NS(=O)(=O)c3ccc(Cl)cc3)ccc2O[C@@H]1CN(C)Cc1ccc(C(F)(F)F)cc1 | active
Cn1cnc(S(=O)(=O)N2C[C@@H](O)COC[C@H]3O[C@@H](CC(=O)NC4CCCC4)CC[C@@H]32)c1 | inactive
Cc1ccc(S(=O)(=O)N(C)C[C@@H]2OCCCC[C@H](C)Oc3ccc(NC(=O)CCCCCC(=O)Nc4ccccc4N)cc3C(=O)N([C@H](C)CO)C[C@@H]2C)cc1 | inactive
C[C@@H]1CN([C@H](C)CO)C(=O)Cc2cc(NS(=O)(=O)c3cccs3)ccc2O[C@H]1CN(C)S(=O)(=O)c1cn(C)cn1 | inactive
C[C@@H]1CN([C@H](C)CO)C(=O)c2cc(NC(=O)Nc3ccccc3)ccc2O[C@@H](C)CCCCO[C@@H]1CN(C)Cc1ccc(C(F)(F)F)cc1 | inactive
C=CC(C)(O)CCC=C(C)C (stereo unspecified) | inactive
Cc1noc(C)c1NC(=O)N(C)C[C@H]1Oc2ccc(NC(=O)CCCN(C)C)cc2C(=O)N([C@@H](C)CO)C[C@H]1C | inactive
CCCCc1oc2ccc(NS(C)(=O)=O)cc2c1C(=O)c1ccc(OCCCN(CCCC)CCCC)cc1.Cl | active
C[C@@H]1CN([C@H](C)CO)C(=O)c2cc(NC(=O)Nc3ccc(F)cc3)ccc2O[C@@H]1CN(C)Cc1ccc(-c2ccccc2)cc1 | active
C[C@H](CO)N1C[C@H](C)[C@@H](CN(C)Cc2ccc(Oc3ccccc3)cc2)Oc2ccc(NC(=O)Nc3ccc(C(F)(F)F)cc3)cc2CC1=O | active
C[C@H](CO)N1C[C@H](C)[C@@H](CN(C)Cc2ccc(-c3ccccc3)cc2)Oc2ccc(NS(=O)(=O)c3ccc(F)cc3)cc2CC1=O | inactive
C[C@@H]1CCCCO[C@H](CN(C)CC2CCCCC2)[C@@H](C)CN([C@H](C)CO)C(=O)c2cc(NC(=O)Nc3ccc(C(F)(F)F)cc3)ccc2O1 | active
C[C@@H]1CCCCO[C@H](CN(C)C(=O)C2CCCCC2)[C@H](C)CN([C@H](C)CO)C(=O)c2cc(NS(=O)(=O)c3ccc(Cl)cc3)ccc2O1 | inactive

SMILES | cytotoxicity call
CC(=O)Oc1ccccc1C(=O)Nc1ncc([N+](=O)[O-])s1 | active
C[C@@H]1CCCCO[C@@H](CN(C)S(=O)(=O)c2ccccc2)[C@H](C)CN([C@@H](C)CO)C(=O)c2cc(NS(=O)(=O)c3cn(C)cn3)ccc2O1 | inactive
C[C@H]1CN([C@@H](C)CO)C(=O)c2cccc(NC(=O)Nc3ccc4c(c3)OCO4)c2O[C@H]1CN(C)Cc1ccc(Oc2ccccc2)cc1 | inactive
COc1ccc(cc1)S(=O)(=O)N1CC[C@]2(CC1)CN([C@H](CO)c1c2c2ccc(cc2n1C)OC)C(=O)CN(C)C | active
Cc1noc(C)c1S(=O)(=O)Nc1ccc2c(c1)C(=O)N([C@@H](C)CO)C[C@H](C)[C@@H](CN(C)Cc1ccc(Oc3ccccc3)cc1)O2 | inactive
Cc1ccc(S(=O)(=O)N(C)C[C@@H]2Oc3ccc(NC(=O)Nc4ccc(C(F)(F)F)cc4)cc3C(=O)N([C@H](C)CO)C[C@@H]2C)cc1 | inactive
C[C@@H]1CN([C@@H](C)CO)C(=O)c2cc(NC(=O)Nc3ccccc3)ccc2O[C@@H]1CN(C)Cc1ccc(C(F)(F)F)cc1 | inactive
C[C@H]1CN([C@@H](C)CO)C(=O)c2cccc(NS(=O)(=O)c3cn(C)cn3)c2O[C@H]1CN(C)S(=O)(=O)c1ccc(F)cc1 | inactive
C[C@H](CO)N1C[C@H](C)[C@H](CN(C)Cc2ccc(C(=O)O)cc2)OCCCC[C@H](C)Oc2ccc(NC(=O)Nc3ccccc3)cc2C1=O | inactive
NS(=O)(=O)c1ccccc1 | inactive
O=C(O)CNC(=O)[C@H]1COc2ccccc2O1 | inactive
Cc1ccc(C(=O)Nc2ccc(Oc3cc4cnn(C)c4cc3-c3cn[nH]c3)c(F)c2)c(=O)n1-c1ccc(F)cc1 | active
Cc1ccc(S(=O)(=O)Nc2ccc3c(c2)C(=O)N([C@H](C)CO)C[C@H](C)[C@H](CN(C)Cc2ccc(C(F)(F)F)cc2)OCCCC[C@H](C)O3)cc1 | active
Cc1noc(C)c1NC(=O)Nc1ccc2c(c1)C(=O)N([C@@H](C)CO)C[C@H](C)[C@@H](CN(C)C(=O)Nc1cccc3ccccc13)OCCCC[C@@H](C)O2 | inactive
C=CC[C@@H](CC(=O)N(CCO)Cc1ccccc1)C(=O)NC[C@@H](OC(=O)[C@@H](CC=C)Cc1ccc(F)cc1)c1ccccc1 | inactive
COCC(=O)N(C)C[C@H]1Oc2cc(C#CCN(C)C)ccc2S(=O)(=O)N([C@H](C)CO)C[C@H]1C | inactive
C=c1ccc(C)cc1=C1NN=C(NC(=O)c2ccc(S(=O)(=O)N(CCOC)CCOC)cc2)O1 | active
COCCOC(=O)N1C(=O)[C@@]2(c3cc(C#CCC(C(=O)OC)C(=O)OC)ccc31)[C@H](C(=O)N1CCc3cc(OC)c(OC)cc3C1)[C@H]1C(=O)O[C@H](c3ccccc3)[C@H](c3ccccc3)N1[C@@H]2c1ccccc1OCCO | inactive
COc1ccc(NC(=O)N(C)C[C@H]2Oc3c(NC(=O)Nc4ccc(C(F)(F)F)cc4)cccc3C(=O)N([C@@H](C)CO)C[C@@H]2C)cc1 | active
C[C@@H]1CCCCO[C@@H](CN(C)C(=O)Nc2cccc3ccccc23)[C@@H](C)CN([C@@H](C)CO)C(=O)c2cc(NC(=O)Nc3ccc(C(F)(F)F)cc3)ccc2O1 | active
C[C@H]1CN([C@@H](C)CO)C(=O)c2cc(NC(=O)Nc3ccc(F)cc3)ccc2O[C@@H]1CN(C)Cc1ccc(-c2ccccc2)cc1 | inactive
CC[C@@H](C)NCCCCOc1ccc(Cl)cc1C(C)(C)C | active
C[C@H](CO)N1C[C@H](C)[C@H](CN(C)Cc2ccc(C(F)(F)F)cc2)OCc2ccccc2-c2c(n(C)c3ccccc23)C1=O | inactive
